The campaign covered roughly 310,000 compounds. About 17,000 (5.5%) were called active. About 11% were inconclusive and are not listed. The call rests on the fitted dose curve; in most records, active means well fitted inhibition curve with a large enough effect; inconclusive means small, poorly fitted or top-dose-only effect, or effect the other way; inactive means no such curve, though single readings can be large or run the other way. What follows is part of a selection rich in actives, with near analogues and random picks from the rest.
On the % scale 0 is the no-effect control and ±100 the full control effect; potency means the concentration at half of the fitted maximal effect.

Nuclear receptor ROR-gamma (Mus musculus), sequence (P51450 whole entry, looked up, the tested form may be a part): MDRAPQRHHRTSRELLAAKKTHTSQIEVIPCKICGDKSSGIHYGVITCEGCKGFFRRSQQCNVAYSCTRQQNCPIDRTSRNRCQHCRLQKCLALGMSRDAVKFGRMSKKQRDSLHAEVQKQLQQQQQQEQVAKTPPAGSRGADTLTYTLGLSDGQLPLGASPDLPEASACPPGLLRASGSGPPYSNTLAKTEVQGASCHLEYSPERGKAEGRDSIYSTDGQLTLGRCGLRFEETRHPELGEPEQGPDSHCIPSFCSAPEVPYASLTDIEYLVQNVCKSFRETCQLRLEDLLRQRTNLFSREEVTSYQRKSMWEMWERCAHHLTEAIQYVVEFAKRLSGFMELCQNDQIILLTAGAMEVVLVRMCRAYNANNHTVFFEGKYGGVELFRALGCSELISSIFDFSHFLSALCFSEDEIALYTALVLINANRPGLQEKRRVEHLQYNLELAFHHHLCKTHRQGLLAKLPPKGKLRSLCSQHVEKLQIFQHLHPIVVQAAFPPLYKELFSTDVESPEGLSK

This assay has as its target Nuclear receptor ROR-gamma (Mus musculus) (UniProt P51450). Briefly: qHTS for inhibitors of ROR gamma transcriptional activity. Further: nearly all actives have a fitted effect of over 60% in size. To be noted: Drosophila S2 Gal4-RORgamma UAS-luciferase reporter, 20 h; series mostly up to 53.6 µM; activity change, negative = inhibition: at the top concentration. The method in brief:
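Luminescence from a UAS-regulated Photinus luciferase reporter in stably transfected Drosophila Schneider cells is measured; decreased signal marks ROR gamma inhibition. Fusion expression is induced by 700 uM copper sulfate for 20 hr.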
A general note: In qHTS, concentration-response curves come from the screen itself.
On to `Cc1ccc(NC(=O)CN(C)C(=O)COC(=O)C(C)(C)Oc2ccc(Cl)cc2)cc1`, for which the “activity change, negative = inhibition” value was 6.56% (inactive). `Cc1[nH]c2ccccc2c1CCN(Cc1cccs1)C(=S)NC(C)(C)C`: the “activity change, negative = inhibition” value was 3.01% (inactive). Still for that read-out and setting: next, `CC(OC(=O)c1ccc2noc(-c3ccccc3)c2c1)C(N)=O` (configuration not stated): 29.6% (inactive); `COc1ccc(C)cc1NC(=O)CNCc1cccs1`: 26.6% (inactive); `COc1ccc(NC(=O)N2CCCC(C(=O)Nc3ccccc3OC)C2)cc1` (configuration not stated): -2.34% (inactive). `Cc1cc(C)nc(S/C=C/C(=O)c2ccccc2)n1`: the Potency was 6.31 µM (active). For `Cc1ccc(S(=O)(=O)Nc2nc(C)cc(N/N=C/c3ccc(O)cc3)n2)cc1`, the “activity change, negative = inhibition” value is -15% (inactive). Consider `O=C(NC1CCCCC1)c1cc([N+](=O)[O-])ccc1N1CCOCC1`, for which the “activity change, negative = inhibition” value is -0.845% (inactive). On the same count and under the same terms, next, `COc1ccc(CN2C(=O)C(C)S/C2=N/N=C/c2ccco2)cc1` (configuration not stated): 27.5% (inactive). With `C=CCNc1scc(-c2ccccc2)[n+]1CC=C`, the Potency is 12.6 µM (active). For the compound `CCOC(=O)CNC(=O)/C(=C\c1ccc(F)cc1)NC(=O)c1ccccc1`, the “activity change, negative = inhibition” value was 5.21% (inactive). On the same count and under the same terms, next, `O=C(CCNc1n[nH]c(=O)[nH]c1=O)N/N=C\c1ccc(Br)cc1`: 5.32% (inactive); `Cc1ccc(CC2S/C(=C(/C#N)C(=O)N3CCOCC3)N(c3ccccc3)C2=O)cc1` (configuration not stated): 8.39% (inactive). Still for that read-out and setting: in the case of `COc1ccccc1NC(=O)c1ccc2nc(N3C(=O)CCC3=O)sc2c1` it was -0.921% (inactive); in that of `CC(C)CC(=O)Nc1nnc(S(=O)(=O)N(C)c2ccc(Cl)cc2)s1`, 4.6% (inactive). Consider `Cc1cc(=O)oc2c(C)c(OCC(=O)NCCN3CCOCC3)ccc12`, for which the “activity change, negative = inhibition” value is -6.37% (inactive).

For `Cc1scc(C(=O)NNC(=S)NCC(C)C)c1C`, the Potency was 1.78 µM (active).

As to `COc1ccc(-c2cc(C(=O)N3CCN(Cc4ccc5c(c4)OCO5)CC3)on2)cc1OC`, the “activity change, negative = inhibition” value was 0.905% (inactive). On the same count and under the same terms, next, `COc1ccc(CCN2C(=O)C(C)=C(C)C2=O)cc1OC`: 28.7% (inactive). For the compound `CCCCn1c(SCC(=O)NCC2CCCO2)nc2ccc(N3CCOCC3)cc2c1=O` (configuration not stated), the Potency was 2.51 µM (active). For the compound `COc1ccc(CNC(=O)c2ccc3oc(C(C)C)nc3c2)cc1`, the “activity change, negative = inhibition” value was 24.2% (inactive). Consider `CCOC(=O)C1C(c2ccc(O)cc2)NC(=O)NC1(O)C(F)(F)F` (configuration not stated), for which the “activity change, negative = inhibition” value is 1.82% (inactive). Regarding `CCCCNC(=S)N/N=C1\CCCCc2ccccc21`, the Potency is 2 µM (active). Take `Cc1onc(-c2ccccc2)c1C(=O)NNC(=S)NC(=O)c1ccc(F)cc1`: the Potency is 3.98 µM (active). As to `O=C(CSc1nc2ccccc2o1)N/N=C/c1ccccc1C(=O)O`, the “activity change, negative = inhibition” value was -6.91% (inactive). Still for that read-out and setting: in the case of `O=S1(=O)CCOC[C@H](CC2CCCCC2)N1Cc1ccc(F)cc1` it was -20.9% (inactive). Still for that read-out and setting: next, `COc1ccc(C2=NS(=O)(=O)N(C)C(C(=O)N(C)Cc3ccccc3)=C2)cc1`: 10.9% (inactive); `CCOC(=O)[C@@H]1[C@H]2COc3cc(OC)ccc3[C@H]2N2C(=O)N(c3ccc(F)cc3)C(=O)[C@]12C`: 23.9% (inactive). Still for that read-out and setting: next, `COCCN(C(=O)CCC(=O)Nc1nccs1)C(C(=O)NCCC(C)C)c1ccc(F)cc1` (configuration not stated): 1.64% (inactive).

`C/C(=N\NC(=O)CCn1nc(C)cc1C)C(C)(C)C`: the Potency is 11.2 µM (active). As to `Cc1nc2cc(C(F)(F)F)ccc2n1CCNc1nc(-c2cc(Cl)c(N)c(Cl)c2)cs1`, the Potency is 17.8 µM (active).

Take `CCOc1ccccc1-c1nc(CN2CCC(C(=O)N3CCOCC3)CC2)c(C)o1`: the “activity change, negative = inhibition” value was -0.916% (inactive). In the case of `O=C(Nc1ccc(S(=O)(=O)Nc2ccccn2)cc1)c1ccccc1`, the “activity change, negative = inhibition” value was -8.68% (inactive). Consider `CSc1sc(C(=O)NNC(=O)c2ccc(Cl)cc2)c2c1C=CCC2`, for which the “activity change, negative = inhibition” value was -5.15% (inactive). As to `N#CC1=C(SCc2ccc(C#N)cc2)N=C(N)C(c2nc(-c3ccccc3)cs2)C12CCCCC2` (configuration not stated), the Potency is 11.2 µM (active).

In the case of `O=C(COc1ccc2ccc(=O)oc2c1)NCC(O)c1ccccc1` (configuration not stated), the “activity change, negative = inhibition” value is 0.846% (inactive). For the compound `COc1ccc(N2CC(C(=O)N[C@@H](C)C(=O)N3CCCCC3)CC2=O)cc1` (some centres not stated), the “activity change, negative = inhibition” value was -8.28% (inactive). Same read-out and setting: in the case of `COc1ccc(S(=O)(=O)n2nc(C)c(S(=O)(=O)N3CCOCC3)c2C)cc1` it was -14.8% (inactive); in that of `CC(NC(=O)C(=O)Nc1nccs1)c1ccccc1` (configuration not stated), -16.6% (inactive). For the compound `COc1ccc2nc(NC(=O)NC3CCCCC3)sc2c1`, the “activity change, negative = inhibition” value is 5.57% (inactive). Still for that read-out and setting: in the case of `C=CCn1c(COc2ccccc2C)nnc1SCC(=O)O` it was -3.71% (inactive); in that of `CCc1cccc(C)c1NS(=O)(=O)c1cc(Br)cnc1N`, -4.25% (inactive); in that of `Cc1nnc(SCC(=O)NCc2ccccc2)s1`, 30.7% (inactive). Take `Cc1cc(Cl)ccc1OCCCC(=O)Nc1cccc(-n2cnnn2)c1`: the “activity change, negative = inhibition” value is 35% (inactive). Consider `CCOc1c(Cl)cc(/C=N/O)cc1OC`, for which the “activity change, negative = inhibition” value is -16.7% (inactive). On the same count and under the same terms, in the case of `Cc1ccccc1/C=C\c1nc(O)c([N+](=O)[O-])c(=O)[nH]1` it was 21.3% (inactive); in that of `CC1(C)C(C=C(Cl)Cl)C1C(=O)NC(O)C(=O)c1ccccc1` (configuration not stated), 2.63% (inactive); in that of `COc1cccc(CNC(=O)CCC2CCCN(C(=O)c3ccc(F)c(Cl)c3)C2)c1` (configuration not stated), 18.5% (inactive). `O=C(Nc1ccc(Cl)cn1)c1cnn2cccnc12`: the “activity change, negative = inhibition” value was 11.5% (inactive). Take `COc1ccc(S(=O)(=O)N2CCOCC2)cc1C(=O)NC1CCCCC1`: the “activity change, negative = inhibition” value is 13.7% (inactive).

Take `CCC(NC(=O)c1cc(COc2ccc(F)c(F)c2)on1)c1ccncc1` (configuration not stated): the “activity change, negative = inhibition” value was 24.8% (inactive). For `Cc1cccnc1NC(=O)Cn1c(=O)oc2ccccc21`, the “activity change, negative = inhibition” value was 13.7% (inactive).

Turning to `Cc1cccc(COc2ccccc2/C=N/Nc2ccc([N+](=O)[O-])cc2)c1`, the “activity change, negative = inhibition” value is 17.8% (inactive).

For `Cc1ccnc(NC(=O)CCNS(=O)(=O)c2ccc(C)c(C)c2)c1`, the Potency was 10 µM (active).

For the compound `Cn1cc([N+](=O)[O-])c(C(=O)Nc2cnn(Cc3ccc(F)cc3)c2)n1`, the “activity change, negative = inhibition” value was 39.6% (inactive). Still for that read-out and setting: next, `Cc1ccc(-c2nc(C)sc2CC(=O)O)cc1`: -0.336% (inactive). The same measure, in the same setting: in the case of `Cc1ncoc1C(=O)N1CCCC(C(=O)c2ccc3c4c(cccc24)CC3)C1` (configuration not stated) it was 27.1% (inactive); in that of `O=C1C(=O)N(CCCN2CCOCC2)C(c2ccc([N+](=O)[O-])cc2)/C1=C(\O)c1ccc2c(c1)OCCO2` (configuration not stated), -5.32% (inactive). As for `O=C(CCn1ccc([N+](=O)[O-])n1)Nc1nccs1`, the “activity change, negative = inhibition” value was 12.8% (inactive). Turning to `CSc1nc2ccccc2c(=O)n1Cc1ccc(F)cc1`, the “activity change, negative = inhibition” value is 37.8% (inactive). `COc1ccc(C(=O)N2CCCCC2C(=O)Nc2ccc(-n3nc(C)cc3C)cc2)o1` (configuration not stated): the “activity change, negative = inhibition” value was 5.06% (inactive). Same read-out and setting: in the case of `CCOC(=O)C1Cn2c(nc3c(c2=O)C(C)(CC)Cc2ccccc2-3)S1` (configuration not stated) it was 4.88% (inactive); in that of `Cc1ccc(F)c(NC(=O)CCOc2ccccc2C)c1`, -20.8% (inactive). Still for that read-out and setting: in the case of `Cc1cccc(CN2CCC(n3nccc3NC(=O)c3ccccc3C)CC2)n1` it was -24.1% (inactive). On the same count and under the same terms, next, `COC(=O)c1ccc(CNC(=O)c2ccc3oc(C(C)C)nc3c2)cc1`: -3.51% (inactive). On to `C/C=C/C(=O)OCc1csc(CC(=O)Nc2ccccc2C)n1`, for which the “activity change, negative = inhibition” value is -16.8% (inactive). The same measure, in the same setting: next, `O=S(=O)(NCc1ccccn1)c1ccc(F)cc1`: -20.3% (inactive); `O=c1c([N+](=O)[O-])cc(C(F)(F)F)cn1Cc1cccc(Cl)c1`: 26.4% (inactive); `Cc1cc(-c2ccc(/C=N/n3cnnc3)o2)c([N+](=O)[O-])cc1C`: 33.2% (inactive). For `CCCC(=O)Nc1nnc(-c2ccccc2)o1`, the Potency was 7.94 µM (active). Regarding `CCc1ccc(/C=N/NC(=O)c2ccc(OC3CCCC3)cc2)s1`, the Potency is 11.2 µM (active). Regarding `CCn1c(NC(=O)c2nn(C)cc2Br)nc2ccccc21`, the Potency was 2.51 µM (active).

For the origin of these results see PubChem BioAssay AID2551 (National Center for Advancing Translational Sciences (NCATS), 2010).
